# Measured values taken from PubChem BioAssay (EPA / NIEHS).
# Where “and” joins values, the source holds several entries; their conditions need not be identical. Equal entries are not always repeated. Results filed as inconclusive are left out. Some structures have more than one record in an assay (separate samples or runs), and their calls can disagree. Calls of active or inactive are those of the source. How the source made its calls, unless noted: active means hit-call score of the fitted dose curve at least 0.9, where 1 is the maximum; inactive means score below 0.9.
# Experiments:
# [1] = biological target: human Vitamin D Receptor (VDR), VDR (gene 7421) (UniProt P11473); assay: ATG_VDR_TRANS: Attagene TRANS-FACTORIAL HepG2 Assay for human Vitamin D Receptor (VDR) (AID 2283022; active means hit-call score of the fitted dose curve at least 0.9, where 1 is the maximum)
# Sequence of human Vitamin D Receptor (VDR), VDR (gene 7421) (P11473 whole entry, looked up, the tested form may be a part): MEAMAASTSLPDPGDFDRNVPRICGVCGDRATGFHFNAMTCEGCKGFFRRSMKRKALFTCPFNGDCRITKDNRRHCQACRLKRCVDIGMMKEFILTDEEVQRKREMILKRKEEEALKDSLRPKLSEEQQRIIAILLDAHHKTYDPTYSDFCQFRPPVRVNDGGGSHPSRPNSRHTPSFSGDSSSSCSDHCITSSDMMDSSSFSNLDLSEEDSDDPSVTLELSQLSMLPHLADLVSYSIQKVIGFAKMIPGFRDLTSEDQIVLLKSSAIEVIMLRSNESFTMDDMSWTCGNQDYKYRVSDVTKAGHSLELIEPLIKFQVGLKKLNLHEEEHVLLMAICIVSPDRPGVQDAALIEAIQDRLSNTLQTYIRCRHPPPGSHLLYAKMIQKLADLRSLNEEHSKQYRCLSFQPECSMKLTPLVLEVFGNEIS
# Procedure, shortened: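 HepG2 cells were transiently transfected with GAL4-UAS reporter units and a chimeric VDR-Gal4 construct, then dosed for 24 hours. Reporter mRNA was quantified by RT-PCR, fluorescent labeling, HpaI digestion and capillary electrophoresis; gain of signal analysed vs DMSO.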
# [2] = read-out: Human Leukocyte Antigen - DR isotype (HLADR), HLA-DRA (gene 3122); assay: BSK_3C_HLADR: BioMAP Diversity Plus: 3C Assay for Human Leukocyte Antigen - DR isotype (HLADR) Biomarker Activity (AID 2283019); conditions: primary human endothelial cells (HUVEC); actives raise or lower the signal;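 on outcome: ELISA of cell-surface HLA-DR on HUVEC 24 h after dosing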
# Procedure, shortened: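 HUVEC monoculture, HLA-DR measured by ELISA 24 h after chemical dosing. Fitted bidirectionally against DMSO baseline; parallel SRB staining assessed cytotoxicity, with 3C proliferation read by SRB at 48 h.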
# [3] = read-out: Interleukin-8 (IL8), CXCL8 (gene 3576); assay: BSK_3C_IL8: BioMAP Diversity Plus: 3C Assay for Interleukin-8 (IL8) Biomarker Activity (AID 2283020); conditions: primary human endothelial cells (HUVEC); actives raise or lower the signal
# Procedure, shortened: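 Primary human umbilical vein endothelial cells (3C system) were exposed to test chemical for 24 h, then IL-8 was quantified by ELISA. Responses were fitted bidirectionally against DMSO vehicle as baseline.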
# [4] = read-out: Monokine induced gamma interferon (MIG), CXCL9 (gene 4283); assay: BSK_3C_MIG: BioMAP Diversity Plus: 3C Assay for Monokine induced gamma interferon (MIG) Biomarker Activity (AID 2283021); conditions: primary human endothelial cells (HUVEC); actives raise or lower the signal
# Procedure, shortened: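 Primary human umbilical vein endothelial cells in the 3C system were exposed to chemical for 24 h, after which MIG was quantified by ELISA. Activity was fitted bidirectionally against DMSO as negative control and baseline.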
# [5] = read-out: Matrix Metallopeptidase 1 (MMP1), MMP1 (gene 4312); assay: BSK_BE3C_MMP1: BioMAP Diversity Plus: BE3C Assay for Matrix Metallopeptidase 1 (MMP1) Biomarker Activity (AID 2283024); conditions: primary human bronchial epithelial cells; actives raise or lower the signal
# Procedure, shortened: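 Primary human bronchial epithelial cells were dosed with test chemicals, and MMP1 levels were measured by ELISA 24 h later. Data were fitted bidirectionally against DMSO as the negative control and activity baseline.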
# [6] = BSK_3C_Vis: BioMAP Diversity Plus: 3C Assay for Morphology Visualization (AID 2283025); conditions: primary human endothelial cells (HUVEC);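 further: fitted both ways so gain or loss versus DMSO counts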
# Procedure, shortened: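 Human umbilical vein endothelial cells in the 3C system were imaged by light microscopy 24 h after chemical dosing to record cell morphology. Activity was fitted bidirectionally against DMSO as negative control and baseline; the endpoint serves as a background control.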
# [7] = read-out: Pselectin, SELP (gene 6403); assay: BSK_4H_Pselectin: BioMAP Diversity Plus: 4H Assay for Pselectin Biomarker Activity (AID 2283026); conditions: primary human endothelial cells (HUVEC); actives raise or lower the signal
# Procedure, shortened: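 Primary human umbilical vein endothelial cells were exposed to test chemical for 24 h, then cell-surface P-selectin was quantified by ELISA. Activity was fitted bidirectionally against DMSO as negative control and baseline.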
# [8] = BSK_4H_SRB: Viability Assessment in the BioMAP Diversity Plus: 4H Assay (AID 2283027); conditions: primary human endothelial cells (HUVEC);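 further: cells exposed to compound for 24 h before staining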
# Procedure, shortened: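 Absorbance at 560 nm of SRB-stained total protein served as the viability read-out in confluent primary human umbilical vein endothelium 24 h after chemical treatment. Curves were fitted bidirectionally against DMSO as negative control.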
# [9] = read-out: Urokinase-type plasminogen activator receptor (uPAR), PLAUR (gene 5329); assay: BSK_4H_uPAR: BioMAP Diversity Plus: 4H Assay for Urokinase-type plasminogen activator receptor (uPAR) Biomarker Activity (AID 2283030); conditions: primary human endothelial cells (HUVEC); actives raise or lower the signal
# Procedure, shortened: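 Human umbilical vein endothelial cells in the 4H system, 24 h after chemical dosing. Cell-surface uPAR measured by ELISA, fitted in both directions versus DMSO; cytotoxicity checked by SRB total protein in parallel cultures.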
# [10] = read-out: Vascular endothelial growth factor receptor 2 (Homo sapiens) (UniProt P35968); assay: BSK_4H_VEGFRII: BioMAP Diversity Plus: 4H Assay for Vascular endothelial growth factor receptor 2 (VEGFR2) Biomarker Activity (AID 2283031); conditions: primary human endothelial cells (HUVEC); actives raise or lower the signal
# Procedure, shortened: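 Primary human umbilical vein endothelial cells (4H system), 24 h exposure; cell-surface VEGFR2 measured by ELISA. Bidirectional fitting versus DMSO; cytotoxicity checked in parallel by SRB total-protein staining.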
# [11] = read-out: Human Leukocyte Antigen - DR isotype (HLADR), HLA-DRA (gene 3122); assay: BSK_BE3C_HLADR: BioMAP Diversity Plus: BE3C Assay for Human Leukocyte Antigen - DR isotype (HLADR) Biomarker Activity (AID 2283032); conditions: primary human bronchial epithelial cells; actives raise or lower the signal
# Procedure, shortened: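 Human primary bronchial epithelial cells in the BE3C system were exposed to chemicals for 24 h, after which HLA-DR levels were quantified by ELISA. Activity was fitted bidirectionally, gain or loss of signal, against DMSO as negative control and baseline.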
# [12] = read-out: Vascular cell adhesion molecule 1 (VCAM1), VCAM1 (gene 7412); assay: BSK_4H_VCAM1: BioMAP Diversity Plus: 4H Assay for Vascular cell adhesion molecule 1 (VCAM1) Biomarker Activity (AID 2283033); conditions: primary human endothelial cells (HUVEC); actives raise or lower the signal;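 on outcome: cell-surface VCAM-1 protein measured by ELISA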
# Procedure, shortened: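 Primary human umbilical vein endothelial cells were exposed to chemicals for 24 h, after which VCAM-1 was quantified by ELISA. Responses were fitted bidirectionally against DMSO as negative control and activity baseline.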
# [13] = read-out: Interferon-gamma inducible Protein 10 (IP10), CXCL10 (gene 3627); assay: BSK_BE3C_IP10: BioMAP Diversity Plus: BE3C Assay for Interferon-gamma inducible Protein 10 (IP10) Biomarker Activity (AID 2283034); conditions: primary human bronchial epithelial cells; actives raise or lower the signal
# Procedure, shortened: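 Human primary bronchial epithelial cells were exposed to chemicals for 24 hours, after which IP-10 levels were measured by ELISA. Data were fitted bidirectionally against DMSO, which served as the negative control and activity baseline.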
# [14] = read-out: Monokine induced gamma interferon (MIG), CXCL9 (gene 4283); assay: BSK_BE3C_MIG: BioMAP Diversity Plus: BE3C Assay for Monokine induced gamma interferon (MIG) Biomarker Activity (AID 2283035); conditions: primary human bronchial epithelial cells; actives raise or lower the signal;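 further: MIG protein measured by ELISA in BE3C cultures after 24 h of dosing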
# Procedure, shortened: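 MIG level was determined by ELISA after 24 h chemical treatment of primary human bronchial epithelial cells. Values were fitted bidirectionally with DMSO as the negative control and activity baseline.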
# [15] = read-out: Transforming growth factor beta 1 (TGFb1), TGFB1 (gene 7040); assay: BSK_BE3C_TGFb1: BioMAP Diversity Plus: BE3C Assay for Transforming growth factor beta 1 (TGFb1) Biomarker Activity (AID 2283036); conditions: primary human bronchial epithelial cells; actives raise or lower the signal
# Procedure, shortened: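 Human primary bronchial epithelial cells (BE3C system) were dosed with chemical and TGF-b1 levels measured by ELISA at 24 h. Activity was fitted bidirectionally relative to DMSO negative control as baseline.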
# [16] = read-out: Plasminogen activator inhibitor-1 (PAI1), SERPINE1 (gene 5054); assay: BSK_BE3C_PAI1: BioMAP Diversity Plus: BE3C Assay for Plasminogen activator inhibitor-1 (PAI1) Biomarker Activity (AID 2283037); conditions: primary human bronchial epithelial cells; actives raise or lower the signal
# Procedure, shortened: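 Human primary bronchial epithelial cells were exposed to chemical for 24 h, then PAI-1 was quantified by ELISA. Activity was fitted bidirectionally relative to the DMSO negative control baseline.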
# [17] = read-out: urokinase plasminogen activator (uPA), PLAU (gene 5328); assay: BSK_BE3C_uPA: BioMAP Diversity Plus: BE3C Assay for urokinase plasminogen activator (uPA) Biomarker Activity (AID 2283038); conditions: primary human bronchial epithelial cells; actives raise or lower the signal;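 further: uPA protein level quantified by ELISA in cell cultures; uPA read one day after compound addition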
# Procedure, shortened: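 Primary human bronchial epithelial cells, uPA measured by ELISA 24 h after dosing. Bidirectional change relative to DMSO; cytotoxicity checked in parallel cultures by sulforhodamine B total-protein staining.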
# [18] = BSK_BE3C_SRB: Viability Assessment in the BioMAP Diversity Plus: BE3C Assay (AID 2283028); conditions: primary human bronchial epithelial cells
# Procedure, shortened: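 Human bronchial epithelial primary cells in confluent culture, 24 h after chemical dosing; total protein by 0.1% SRB staining after 10% TCA fixation, read at 560 nm. Bidirectional fitting versus DMSO baseline.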
# [19] = read-out: Thrombomodulin, THBD (gene 7056); assay: BSK_3C_Thrombomodulin: BioMAP Diversity Plus: 3C Assay for Thrombomodulin Biomarker Activity (AID 2283029); conditions: primary human endothelial cells (HUVEC); actives raise or lower the signal
# Procedure, shortened: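 Primary human umbilical vein endothelial cells (3C system) were exposed to chemical for 24 h, then thrombomodulin levels were measured by ELISA. Activity was fitted bidirectionally against the DMSO negative control as baseline.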
# [20] = BSK_3C_SRB: Viability Assessment in the BioMAP Diversity Plus: 3C Assay (AID 2283023); conditions: primary human endothelial cells (HUVEC);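 further: fitted both ways against DMSO so a hit may be signal rise or drop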
# Procedure, shortened: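 Human umbilical vein endothelial cells in the 3C system, treated 24 h. Total protein measured by 0.1% sulforhodamine B staining after 10% TCA fixation, read at 560 nm; bidirectional fit versus DMSO.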
smiles,measurement,setting,value
O=C(O)CF,outcome,[1],inactive
c1ccc(OP(Oc2ccccc2)Oc2ccccc2)cc1,outcome,[2],inactive
same,outcome,[3],inactive
same,outcome,[4],inactive
same,outcome,[5],inactive
same,outcome,[6],inactive
same,outcome,[7],inactive
same,outcome,[8],inactive
same,outcome,[9],inactive
same,outcome,[10],inactive
same,outcome,[11],inactive
same,outcome,[12],inactive
same,outcome,[13],inactive
same,outcome,[14],inactive
same,outcome,[15],inactive
same,outcome,[16],inactive
same,outcome,[17],inactive
C/C(=N\NC(=O)Nc1cc(F)cc(F)c1)c1ncccc1C(=O)O,outcome,[1],inactive
CC(O)C#N (stereo unspecified),outcome,[1],inactive
Oc1ccc(I)cc1,outcome,[1],inactive
CCOC(=O)c1ccccc1N,outcome,[1],inactive
Clc1ccc(Oc2ccccc2)cc1,outcome,[1],inactive
C=CC(=O)OCC(F)(F)C(F)F,AC50,[2],41.1 µM (active) and 43.6 µM (active)
same,outcome,[3],inactive
same,outcome,[4],inactive
same,outcome,[5],inactive
same,outcome,[8],inactive
same,outcome,[18],inactive
same,outcome,[9],inactive
same,outcome,[10],inactive
same,AC50,[11],44.9 µM (active)
same,outcome,[11],inactive
same,AC50,[12],38.9 µM (active) and 30 µM (active)
same,outcome,[13],inactive
same,outcome,[14],inactive
same,outcome,[16],inactive
same,outcome,[17],inactive
CC(=O)c1ccc(-c2ccccc2)cc1,outcome,[1],inactive
Nc1ccc(Sc2ccc(N)cc2)cc1,outcome,[1],inactive
COP(=O)(O)OC,outcome,[2],inactive
same,outcome,[3],inactive
same,outcome,[4],inactive
same,outcome,[6],inactive
same,outcome,[8],inactive
same,outcome,[18],inactive
same,outcome,[19],inactive
same,outcome,[9],inactive
same,outcome,[10],inactive
same,outcome,[11],inactive
same,outcome,[12],inactive
same,outcome,[13],inactive
same,outcome,[14],inactive
same,outcome,[15],inactive
same,outcome,[16],inactive
same,outcome,[17],inactive
N#Cc1ccc(O)cc1,outcome,[1],inactive
CCOS(=O)(=O)OCC,outcome,[2],inactive
same,outcome,[3],inactive
same,outcome,[4],inactive
same,outcome,[5],inactive
same,outcome,[6],inactive
same,outcome,[8],inactive
same,outcome,[19],inactive
same,outcome,[9],inactive
same,outcome,[10],inactive
same,outcome,[11],inactive
same,outcome,[12],inactive
same,outcome,[13],inactive
same,outcome,[14],inactive
same,outcome,[15],inactive
same,outcome,[16],inactive
same,outcome,[17],inactive
[N-]=[N+]=[N-],outcome,[2],inactive
same,outcome,[3],inactive
same,outcome,[4],inactive
same,outcome,[20],inactive
same,outcome,[6],inactive
same,outcome,[8],inactive
same,outcome,[9],inactive
same,outcome,[10],inactive
same,outcome,[11],inactive
same,outcome,[12],inactive
same,outcome,[13],inactive
same,outcome,[14],inactive
same,outcome,[15],inactive
same,outcome,[16],inactive
same,outcome,[17],inactive
CC(Cc1ccc(OCC(=O)O)cc1)NCC(O)c1csc(C(F)(F)F)n1 (stereo unspecified),outcome,[2],inactive
same,outcome,[3],inactive
same,outcome,[4],inactive
same,outcome,[5],inactive
same,outcome,[6],inactive
same,outcome,[7],inactive
same,outcome,[8],inactive
same,outcome,[18],inactive
same,outcome,[19],inactive
same,outcome,[9],inactive
same,outcome,[10],inactive
same,outcome,[11],inactive
same,outcome,[12],inactive
same,outcome,[13],inactive
same,outcome,[14],inactive
same,outcome,[15],inactive
same,outcome,[16],inactive
same,outcome,[17],inactive
CCCCN(CC)C(=O)SCCC,outcome,[1],inactive
